In PubChem BioAssay (NCATS):
Values joined by “and” are separate entries in the source; they are usually repeats but may differ in a detail not shown here. Equal values may be shown once. Inconclusive results are not listed. A call without a number means that no potency is given here. Active and inactive are the calls of the source. Unless noted, calls follow the shape of the dose curve; as a rule, active = well fitted curve in the direction sought with a large enough effect; inconclusive = small, poorly fitted or top-dose-only effect, or another doubt; inactive = no such curve, though single readings can be large; an effect the other way counts as inactive or inconclusive.

What was measured:
[1] = molecular target: Mitogen-activated protein kinase 10 (Mus musculus) (UniProt Q61831); test: JNK3 AlphaScreen Assay (AID 530; active = well fitted curve in either direction with a large enough effect, not every such curve was filed as active;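 also: kinase came from lysate of stimulated human HepG2 cells; signal reports phosphorylation of biotinylated GST-cJun 1-79 at Ser73 with 10 µM ATP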)
Method in brief: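 Compound titrations were preincubated 15 minutes at room temperature with substrate, antibody and pre-activated JNK3-containing HepG2 lysate. Reactions were started with 10 uM ATP and stopped with EDTA-containing bead buffer for AlphaScreen detection.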

[2] = Cell Viability - NIH 3T3 (AID 541); conditions: NIH 3T3 cell viability, qHTS; activity change, negative = cytotoxicity: at 92.2 µM (top of the series); also: nearly all actives have a fitted effect of over 25% in size
Method in brief: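 Mouse NIH 3T3 fibroblasts, 1000 cells/well, rested 5 hr at 37 °C, then exposed to compound for 40 hr at 37 °C in complete medium. Viability read as intracellular ATP by CellTiter-Glo luminescence; AC50 from Hill-equation fits of concentration-response data.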

[3] = MultiTox-Fluor Cytotoxicity Assay - LYMP1-002 - Live Cells (AID 955)
Method in brief: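 Human lymphoblastoid LYMP1-002 cells, 2500/well, treated 16 h at 37 C in complete medium. Live-cell protease activity via GF-AFC fluorescence (Ex/Em 405/510) after 60 min reagent incubation; AC50 from Hill fits.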

[4] = Cell Viability - LYMP2-011 (AID 969);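 also: cells exposed to compound for 24 hours; nearly all actives have a fitted effect of over 60% in size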
Method in brief: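 2500 cells/well in complete medium, compound-treated 24 h at 37 C. Viability read as intracellular ATP by CellTiter-Glo luminescence after 30 min at room temperature. AC50 from Hill fits of qHTS concentration-response data.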

[5] = Cell Viability - LYMP2-013 (AID 970); also: nearly all actives have a fitted effect of over 55% in size; also: potency is read from the fitted curve at half-maximal effect
Method in brief: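 Human lymphoblastoid LYMP2-013 cells, 2500/well, treated 24 h at 37 C in complete medium; viability as intracellular ATP by CellTiter-Glo luminescence after 30 min. AC50 from Hill fits of qHTS concentration-response.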

[6] = Cell Viability - LYMP2-019 (AID 973); also: nearly all actives have a fitted effect of over 55% in size
Method in brief: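 Human lymphoblastoid LYMP2-019 cells (2500/well) preincubated 5 h at 37 C, then treated 24 h at 37 C in complete medium. Viability by CellTiter-Glo ATP luminescence after 30 min at room temperature; AC50 from Hill fits.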

[7] = Cell Viability - LYMP2-023 (AID 975);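 also: cellular ATP measured by luciferase luminescence as viability proxy; cells exposed to compound for 24 hours at 37 °C; nearly all actives have a fitted effect of over 55% in size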
Method in brief: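 LYMP2-023 human lymphoblastoid cells, 2500/well, preincubated 5 hr at 37 C, then compound-treated 24 hr at 37 C in complete medium. CellTiter-Glo luminescence (ATP) after 30 min at room temperature; AC50 from Hill-equation fits; tetraoctylammonium bromide positive control.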

[8] = Cell Viability - LYMP2-012 (AID 982);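 also: cellular ATP by luciferase luminescence where a drop means cytotoxicity; cells exposed to compound for one day before reading; nearly all actives have a fitted effect of over 55% in size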; also: potency is read from the fitted curve at half-maximal effect
[9] = Cell Viability - LYMP2-024 (AID 988); also: nearly all actives have a fitted effect of over 60% in size; also: potency is read from the fitted curve at half-maximal effect
Method in brief: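 Human lymphoblastoid LYMP2-024 cells (2500/well) rested 5 hr, then treated with compound for 24 hr at 37 C in complete medium. Viability was measured as intracellular ATP by CellTiter-Glo luminescence. AC50 values came from Hill-equation fits.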

[10] = molecular target: Bile acid receptor (Homo sapiens) (UniProt Q96RI1); test: qHTS assay for small molecule antagonists of farnesoid X receptor signaling (AID 588526; calls by dose curve)
Method in brief: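 Beta-lactamase reporter antagonist mode: HEK293T FXR-UAS-bla cells, titrated compound, CDCA stimulation, 16 h 37 C, CCF4 dye 2 h RT. Data normalized to CDCA 50 uM and DMSO; Hill-fit IC50.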

[11] = molecular target: Glucocorticoid receptor (Homo sapiens) (UniProt P04150); test: qHTS assay for small molecule agonists of glucocorticoid receptor signaling (AID 588532; active = well fitted curve in the direction sought with a large enough effect in the signal ratio, with a control signal flat; the % refers to the signal ratio); conditions: HeLa MMTV-bla, beta-lactamase ratio, agonist, 18 h; stronger effect = higher value; percent of dexamethasone control, DMSO zero
Method in brief: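 Quantitative HTS using CellSensor MMTV-bla HeLa cells in charcoal/dextran-treated serum; compounds tested up to 92 uM. After 18 h at 37 C, CCF4 dye reported reporter induction.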

[12] = molecular target: Glucocorticoid receptor (Homo sapiens) (UniProt P04150); test: qHTS assay for small molecule antagonists of glucocorticoid receptor signaling (AID 588533; active = well fitted inhibition curve with a large enough effect in the signal ratio, with a control signal flat, not every such curve was filed as active; the % refers to the signal ratio;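 also: cells stimulated with 2 nM dexamethasone as agonist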)
Method in brief: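 Antagonist-mode qHTS: compound titrations added to GRE-bla HeLa cells, then dexamethasone 2 nM final; 18 h, 37 C. CCF4 FRET fluorescence normalized to dexamethasone and DMSO; IC50 from Hill fit.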

[13] = qHTS assay for small molecule antagonists of peroxisome proliferator-activated receptor delta signaling (AID 588535); conditions: HEK293T PPARd-UAS-bla, beta-lactamase FRET ratio, 18 h; 460 nm channel;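 also: cells co-treated with a PPAR-delta agonist as stimulator during compound exposure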
Method in brief: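 HEK293T PPAR-delta-UAS-bla cells, 4000/well, 2% charcoal/dextran FBS; 5 h 37 C; cpd titration; 18 h 37 C; CCF4 2 h RT; FI 460/530 nm; Hill fit → IC50, efficacy.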

[14] = molecular target: Retinoic acid receptor RXR-alpha (Homo sapiens) (UniProt P19793); test: qHTS assay for small molecule agonists of retinoid X receptor alpha signaling (AID 588544; calls by dose curve; also: potency is read from the fitted curve at half-maximal effect)
[15] = Cell Viability - LYMP2-007 (AID 979);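 also: cells exposed to compound for 24 h before reading; nearly all actives have a fitted effect of over 60% in size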; also: potency is read from the fitted curve at half-maximal effect
Method in brief: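 Human lymphoblastoid LYMP2-007 cells (2500/well) preincubated 5 h at 37 C, then treated 24 h at 37 C in complete medium. Viability by CellTiter-Glo ATP luminescence after 30 min at room temperature; AC50 from Hill fits.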

[16] = molecular target: Peroxisome proliferator-activated receptor gamma (Homo sapiens) (UniProt P37231); test: qHTS assay for small molecule antagonists of peroxisome proliferator-activated receptor gamma signaling (AID 588537; active = well fitted inhibition curve with a large enough effect in the signal ratio, with a control signal flat, not every such curve was filed as active; the % refers to the signal ratio;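 also: reporter cells co-stimulated with 50 nM rosiglitazone agonist during compound treatment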)
Method in brief: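 Antagonist mode, beta-lactamase reporter in HEK293; charcoal/dextran FBS 1%; 3000 cells/well, 37 C 6-6.5 h; cpd titration + rosiglitazone 50 nM final, 16 h 37 C; CCF4, 2 h RT; 460/530 nm; Hill fit → IC50, efficacy.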

[17] = Cell Viability - SH-SY5Y (AID 544); conditions: SH-SY5Y neuroblastoma cell viability; viability change, negative = cytotoxic: at 92.2 µM (top of the series); also: nearly all actives have a fitted effect of over 55% in size
Method in brief: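 SH-SY5Y human neuroblastoma cells (1500/well) incubated 5 h, then compound-treated 40 h at 37 °C in complete medium. Viability read as intracellular ATP by CellTiter-Glo luminescence after 20 min; AC50 from Hill-equation fits of qHTS concentration-response.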

[18] = molecular target: Estrogen receptor (Homo sapiens) (UniProt P03372); test: qHTS assay for small molecule agonists of estrogen receptor alpha signaling (AID 588514; calls by dose curve; also: nearly all actives have a fitted effect of over 70% in size)
Method in brief: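 ER-alpha-UAS-bla GripTite HEK293 cells, 5000/well in 2% charcoal/dextran-stripped FBS medium, treated with compound titrations 18 h at 37 C. CCF4 beta-lactamase read by fluorescence after 2 h RT; normalised to 20 nM 17-beta-estradiol (100%) and DMSO (0%), Hill fit for EC50 and efficacy.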

[19] = qHTS assay to identify small molecules that stimulate interleukin-8 (IL-8) secretion (AID 651758; active = well fitted activation curve with a large enough effect in the signal ratio; the % refers to the signal ratio; also: potency is read from the fitted curve at half-maximal effect)
Method in brief: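 Secreted IL-8 measured by TR-FRET sandwich (cryptate and XL665 antibodies) from THP-1 cells exposed to compound overnight (16 hrs, 37 C).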

[20] = molecular target: Vitamin D3 receptor (Homo sapiens) (UniProt P11473); test: qHTS assay for small molecule antagonists of vitamin D receptor signaling (AID 588541; calls by dose curve;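 also: receptor activated by calcitriol during compound treatment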)
Method in brief: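 Antagonist-mode beta-lactamase reporter assay: HEK293T VDR-UAS-bla cells were exposed to titrated compound alongside 1-alpha,25-dihydroxyvitamin D3 at 3 nM final for 16 h. Values were normalized to the 50 nM agonist control and DMSO basal, with IC50 and efficacy from Hill equation fits.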

Sequence of Estrogen receptor (Homo sapiens) (P03372 whole entry, looked up): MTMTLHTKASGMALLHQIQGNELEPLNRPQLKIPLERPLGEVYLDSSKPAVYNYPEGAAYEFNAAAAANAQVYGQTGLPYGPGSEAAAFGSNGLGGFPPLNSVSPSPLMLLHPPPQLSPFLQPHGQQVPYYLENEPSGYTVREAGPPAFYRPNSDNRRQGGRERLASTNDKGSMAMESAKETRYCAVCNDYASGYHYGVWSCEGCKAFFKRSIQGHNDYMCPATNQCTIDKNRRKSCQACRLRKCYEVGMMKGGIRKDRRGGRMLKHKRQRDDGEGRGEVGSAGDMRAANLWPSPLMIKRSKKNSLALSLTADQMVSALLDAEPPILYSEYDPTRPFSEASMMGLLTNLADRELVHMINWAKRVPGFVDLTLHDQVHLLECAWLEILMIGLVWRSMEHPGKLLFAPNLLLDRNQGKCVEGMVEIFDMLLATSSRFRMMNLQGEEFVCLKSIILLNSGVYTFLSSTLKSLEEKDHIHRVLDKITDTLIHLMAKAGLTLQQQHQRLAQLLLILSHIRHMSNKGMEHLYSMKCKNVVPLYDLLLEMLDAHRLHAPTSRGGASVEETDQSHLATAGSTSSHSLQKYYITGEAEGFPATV
Sequence of Vitamin D3 receptor (Homo sapiens) (P11473 whole entry, looked up): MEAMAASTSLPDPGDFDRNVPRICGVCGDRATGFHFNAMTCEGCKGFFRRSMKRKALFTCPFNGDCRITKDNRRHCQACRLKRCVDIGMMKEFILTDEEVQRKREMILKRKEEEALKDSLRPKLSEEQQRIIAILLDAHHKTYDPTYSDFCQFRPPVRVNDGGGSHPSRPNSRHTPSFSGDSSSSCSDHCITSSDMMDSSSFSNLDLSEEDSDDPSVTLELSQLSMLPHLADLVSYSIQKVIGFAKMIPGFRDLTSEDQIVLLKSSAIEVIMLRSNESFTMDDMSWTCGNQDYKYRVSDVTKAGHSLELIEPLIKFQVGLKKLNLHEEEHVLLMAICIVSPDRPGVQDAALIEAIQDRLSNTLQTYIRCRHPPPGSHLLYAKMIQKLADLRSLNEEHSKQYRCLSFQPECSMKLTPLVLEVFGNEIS
Sequence of Glucocorticoid receptor (Homo sapiens) (P04150 whole entry, looked up): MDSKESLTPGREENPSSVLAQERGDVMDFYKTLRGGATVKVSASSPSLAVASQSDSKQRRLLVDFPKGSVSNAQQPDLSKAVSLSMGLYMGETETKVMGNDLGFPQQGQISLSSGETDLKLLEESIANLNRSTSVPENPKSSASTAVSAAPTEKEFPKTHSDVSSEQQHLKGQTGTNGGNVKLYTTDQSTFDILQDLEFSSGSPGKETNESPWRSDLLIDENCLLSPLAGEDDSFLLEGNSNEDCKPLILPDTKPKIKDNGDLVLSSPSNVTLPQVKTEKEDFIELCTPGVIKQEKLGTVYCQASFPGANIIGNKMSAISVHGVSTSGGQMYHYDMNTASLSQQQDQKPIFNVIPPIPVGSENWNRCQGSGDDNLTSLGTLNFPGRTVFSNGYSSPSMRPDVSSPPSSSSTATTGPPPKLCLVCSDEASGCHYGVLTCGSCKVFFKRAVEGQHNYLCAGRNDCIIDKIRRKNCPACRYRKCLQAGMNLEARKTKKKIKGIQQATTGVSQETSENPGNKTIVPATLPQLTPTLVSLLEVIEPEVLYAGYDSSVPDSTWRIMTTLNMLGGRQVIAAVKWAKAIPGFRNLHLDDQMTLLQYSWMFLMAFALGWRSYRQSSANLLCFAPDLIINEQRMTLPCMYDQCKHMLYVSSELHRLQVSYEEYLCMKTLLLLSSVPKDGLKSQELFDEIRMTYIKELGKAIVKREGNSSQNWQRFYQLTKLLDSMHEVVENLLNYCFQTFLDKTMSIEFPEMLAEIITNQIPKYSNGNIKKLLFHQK
Sequence of Peroxisome proliferator-activated receptor gamma (Homo sapiens) (P37231 whole entry, looked up): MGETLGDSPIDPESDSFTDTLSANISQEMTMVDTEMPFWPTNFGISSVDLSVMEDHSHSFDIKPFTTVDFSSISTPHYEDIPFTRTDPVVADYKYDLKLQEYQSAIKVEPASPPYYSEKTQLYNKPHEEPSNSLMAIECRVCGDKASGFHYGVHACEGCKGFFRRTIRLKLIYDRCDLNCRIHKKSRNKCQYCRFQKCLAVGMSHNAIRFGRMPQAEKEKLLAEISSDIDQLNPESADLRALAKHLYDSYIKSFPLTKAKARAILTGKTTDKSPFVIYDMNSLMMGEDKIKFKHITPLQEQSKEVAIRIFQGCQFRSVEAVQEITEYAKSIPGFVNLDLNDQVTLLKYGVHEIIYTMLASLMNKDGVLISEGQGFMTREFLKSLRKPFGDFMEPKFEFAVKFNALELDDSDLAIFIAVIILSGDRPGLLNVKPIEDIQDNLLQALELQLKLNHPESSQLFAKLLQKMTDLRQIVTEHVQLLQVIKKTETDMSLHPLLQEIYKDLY
Sequence of Retinoic acid receptor RXR-alpha (Homo sapiens) (P19793 whole entry, looked up): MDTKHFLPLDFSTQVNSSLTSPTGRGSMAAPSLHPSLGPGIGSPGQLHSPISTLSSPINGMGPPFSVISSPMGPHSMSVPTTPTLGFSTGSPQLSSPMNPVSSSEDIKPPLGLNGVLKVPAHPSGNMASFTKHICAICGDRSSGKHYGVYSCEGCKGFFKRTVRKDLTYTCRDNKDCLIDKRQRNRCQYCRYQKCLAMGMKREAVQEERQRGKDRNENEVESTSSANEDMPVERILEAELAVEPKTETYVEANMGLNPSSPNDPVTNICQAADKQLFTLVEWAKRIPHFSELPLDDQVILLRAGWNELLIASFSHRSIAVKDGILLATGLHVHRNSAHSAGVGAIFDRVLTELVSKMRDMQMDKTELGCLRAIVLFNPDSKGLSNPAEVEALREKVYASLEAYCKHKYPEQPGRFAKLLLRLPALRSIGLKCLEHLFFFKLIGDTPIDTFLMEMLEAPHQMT
Sequence of Bile acid receptor (Homo sapiens) (Q96RI1 whole entry, looked up): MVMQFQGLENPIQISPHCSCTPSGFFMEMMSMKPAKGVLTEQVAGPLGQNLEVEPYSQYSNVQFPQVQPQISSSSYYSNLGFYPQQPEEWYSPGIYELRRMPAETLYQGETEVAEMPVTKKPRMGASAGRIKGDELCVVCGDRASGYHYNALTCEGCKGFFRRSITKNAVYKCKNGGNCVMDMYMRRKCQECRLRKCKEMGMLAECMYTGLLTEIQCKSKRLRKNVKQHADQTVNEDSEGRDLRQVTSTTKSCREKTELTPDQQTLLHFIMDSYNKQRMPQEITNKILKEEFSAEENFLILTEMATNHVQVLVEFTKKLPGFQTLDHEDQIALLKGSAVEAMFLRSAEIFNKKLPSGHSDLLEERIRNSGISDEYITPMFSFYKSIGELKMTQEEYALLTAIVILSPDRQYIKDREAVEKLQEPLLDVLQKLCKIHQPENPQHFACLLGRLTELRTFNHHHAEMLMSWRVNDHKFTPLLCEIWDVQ

| SMILES | Potency [1] | activity change, negative = cytotoxicity [2] | outcome [3] | Potency [4] | Potency [5] | Potency [6] | Potency [7] | Potency [8] | Potency [9] | Potency [10] | activation [11] | Potency [12] | max response [13] | Potency [14] | Potency [15] | Potency [16] | Potency [17] | Potency [18] | Potency [19] | Potency [20] |
| --- | --- | --- | --- | --- | --- | --- | --- | --- | --- | --- | --- | --- | --- | --- | --- | --- | --- | --- | --- | --- |
| Oc1c(Cl)cc(Cl)c(Cl)c1Cl | inactive | -2.17% (inactive) | inactive | inactive | inactive | inactive | inactive | inactive | inactive | inactive | 5.94% (inactive) | inactive | 22.5% | inactive | – | – | – | – | – | – |
| COc1ccc(C(=O)Nc2ccccc2)cc1[N+](=O)[O-] | inactive | – | inactive | – | – | inactive | inactive | inactive | – | inactive | -1.05% (inactive) | inactive | – | – | inactive | inactive | – | – | – | – |
| CC(C)COC(=O)COc1cc(Cl)c(Cl)cc1Cl | – | -0.53% (inactive) | inactive | inactive | inactive | inactive | – | – | – | – | -3.56% (inactive) | – | 16.7% | inactive | inactive | inactive | inactive | inactive | inactive | – |
| CC(C)OCC1CO1 (stereo not drawn) | – | -16.9% (inactive) | – | inactive | – | – | inactive | inactive | – | inactive | – | – | 3.66% | inactive | – | inactive | inactive | inactive | – | inactive |
| C=Cc1cccc(C)c1 | – | 4.07% (inactive) | inactive | inactive | inactive | – | inactive | – | inactive | – | -2.15% (inactive) | inactive | -23.4% | – | inactive | inactive | – | inactive | inactive | – |
| Cc1ccc(N)cc1[N+](=O)[O-] | inactive | – | – | inactive | – | – | inactive | inactive | inactive | – | – | inactive | 35.9% | inactive | inactive | inactive | inactive | – | – | – |
| CCCCCCCCOc1ccc(C(=O)O)cc1 | – | -11.5% (inactive) | – | inactive | inactive | – | inactive | inactive | – | inactive | – | inactive | – | 39.8 µM (active) | – | – | – | – | 66.8 µM (active) | inactive |
| OCC(CO)(CBr)CBr | inactive | – | inactive | inactive | inactive | inactive | inactive | inactive | inactive | inactive | -3.06% (inactive) | inactive | 0.13% and -4.24% | inactive | – | inactive | – | – | inactive | – |
| CCCCC(CC)COC(=O)COc1ccc(Cl)cc1Cl (stereo not drawn) | – | 0.559% (inactive) | inactive | inactive | inactive | – | – | – | inactive | – | – | inactive | – | inactive | inactive | – | – | inactive | – | – |
| CCCCCCc1ccc(-c2ccc(C#N)cc2)cc1 | – | -12.5% (inactive) | inactive | – | inactive | inactive | inactive | – | – | – | – | – | 11% | inactive | inactive | – | inactive | – | inactive | – |
| CCCCNCC | – | -8.38% (inactive) | – | – | inactive | inactive | inactive | inactive | inactive | – | – | inactive | -21.4% | – | inactive | – | inactive | inactive | inactive | – |
| c1ccc(CSCc2ccccc2)cc1 | – | -18.8% (inactive) | inactive | inactive | – | – | inactive | – | inactive | – | – | inactive | 13.7% | – | inactive | inactive | inactive | – | – | inactive |
| COc1cc(-c2ccc(N=C=O)c(OC)c2)ccc1N=C=O | inactive | – | inactive | – | inactive | – | inactive | inactive | inactive | – | – | – | – | inactive | inactive | – | – | – | – | inactive |
| c1ccc2c(c1)ccc1ccccc12 | – | -132% (active) | inactive | – | – | – | inactive | – | inactive | inactive | – | inactive | -5.89% | inactive | inactive | inactive | – | inactive | – | inactive |
| CCCCC(CC)COCCCN (stereo not drawn) | inactive | – | inactive | – | – | inactive | inactive | – | inactive | inactive | -4.42% (inactive) | – | 8.44% | inactive | inactive | – | inactive | inactive | – | – |
| OC1CCCCC1 | – | -12.6% (inactive) | inactive | inactive | inactive | inactive | – | inactive | inactive | – | – | – | 23.6% | – | inactive | inactive | – | inactive | inactive | – |
| Cc1ccc(C(=O)O)cc1[N+](=O)[O-] | – | – | inactive | – | inactive | inactive | – | inactive | – | – | – | – | – | – | inactive | inactive | inactive | inactive | – | – |
| CCCCCCN | – | – | inactive | – | – | – | inactive | – | inactive | – | – | – | – | – | inactive | – | inactive | inactive | – | inactive |
| C/C=C1/C(=O)C[C@H]2[C@@H]3CCC4=CC(=O)CC[C@]4(C)[C@H]3CC[C@]12C | inactive | -151% (active) | – | – | 50.1 µM (active) | – | – | 39.8 µM (active) | 39.8 µM (active) | – | – | – | – | – | 39.8 µM (active) | – | – | – | – | – |
| c1ccc(COCc2ccccc2)cc1 | – | – | inactive | inactive | – | inactive | – | – | – | inactive | – | inactive | – | inactive | inactive | inactive | – | inactive | inactive | – |
| Cc1ccccc1OCC1CO1 (stereo not drawn) | inactive | -29.7% (inactive) | inactive | inactive | inactive | inactive | – | – | inactive | inactive | – | inactive | – | – | inactive | – | inactive | inactive | inactive | – |
